Out of some 270,000 compounds screened, about 620 (0.23%) were called active. Not shown: some 12% with an inconclusive outcome. The call rests on the fitted dose curve; in most records, active means well fitted inhibition curve with a large enough effect in the polarisation, with a control signal flat (not every such curve was filed as active); inconclusive means small, poorly fitted or top-dose-only effect, or effect the other way, or a change in a side signal; inactive means no such curve, though single readings can be large or run the other way; the % refers to the polarisation. The entries come from a sample that favours actives as a whole.
molecular target: Menin (Homo sapiens) (UniProt O00255); assay: qHTS Assay for Inhibitors Targeting the Menin-MLL Interaction in MLL Related Leukemias: Competition With Texas Red Labeled MLL-derived Mutant Peptide; conditions: fluorescence polarization; series mostly up to 61.6 µM; FP activity change, negative = inhibition: at the top concentration; on FP activity change, negative = inhibition: % of control where 0% means no effect
Sequence (O00255 whole entry, looked up): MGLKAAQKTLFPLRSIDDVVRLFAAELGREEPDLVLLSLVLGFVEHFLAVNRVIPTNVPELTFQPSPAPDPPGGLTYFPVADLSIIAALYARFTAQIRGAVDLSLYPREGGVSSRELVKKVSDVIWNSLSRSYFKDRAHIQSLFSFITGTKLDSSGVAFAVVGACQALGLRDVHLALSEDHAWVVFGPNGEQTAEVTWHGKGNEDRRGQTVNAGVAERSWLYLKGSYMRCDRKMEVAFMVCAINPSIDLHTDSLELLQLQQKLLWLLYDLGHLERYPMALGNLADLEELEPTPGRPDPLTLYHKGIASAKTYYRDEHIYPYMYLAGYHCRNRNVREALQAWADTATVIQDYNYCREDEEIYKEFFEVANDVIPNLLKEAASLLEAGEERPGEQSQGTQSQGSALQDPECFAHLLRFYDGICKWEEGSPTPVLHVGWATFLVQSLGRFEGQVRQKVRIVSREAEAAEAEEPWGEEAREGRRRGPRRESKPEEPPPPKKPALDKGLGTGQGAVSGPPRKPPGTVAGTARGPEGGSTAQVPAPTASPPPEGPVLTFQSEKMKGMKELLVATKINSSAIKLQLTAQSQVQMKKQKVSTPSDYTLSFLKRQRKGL
Potency means the concentration at half of the fitted maximal effect.

| Compound | FP activity change, negative = inhibition | Potency |
| --- | --- | --- |
| COc1cc(C(=O)NCc2ccncc2)cc(Br)c1OCc1ccccc1 | 51.3% (inactive) | – |
| COCCNc1ncnc2ccc(-c3cccnc3)cc12 | – | 31.6 µM (active) |
| Cc1ccc(C(=O)NC23CC4CC(CC(C4)C2)C3)c(Cl)c1 | -16.7% (inactive) | – |
| COc1ccc(-c2ccc(OC)c(C3C4C=CCC(C)C4C(=O)N3Cc3ccccc3)c2)cc1C (centres undefined) | -28.8% (inactive) | – |
| c1ccc(Cc2ccc(OCCn3ccnc3)cc2)cc1 | -10.6% (inactive) | – |
| O=C(NCCc1cccc(F)c1)C1CCCN(c2nc3ccccc3s2)C1 (centres undefined) | -11.9% (inactive) | – |
| C=CCn1c(SCC(=O)NC)nnc1C12CC3CC(CC(C3)C1)C2 | -14.9% (inactive) | – |
| COc1cccc(/C=C2\Sc3ccc(C(=O)NCC4CCCO4)cc3N(C)C2=O)c1 (centres undefined) | 36.8% (inactive) | – |
| Cn1nccc1C(=O)N1CCCC(C(=O)c2ccc(Oc3ccccc3)cc2)C1 (centres undefined) | -18.8% (inactive) | – |
| CCOc1ccccc1NC(=S)NC(=O)CCc1ccccc1 | 5.54% (inactive) | – |
| C=C1C(=CC=C2CCC[C@@]3(C)[C@@H]2CC[C@H]3[C@H](C)CCCC(C)C)C[C@@H](O)C[C@@H]1O | -6.01% (inactive) | – |
| Cc1nn(-c2ccc([N+](=O)[O-])cc2)c(N)c1-c1ccccc1 | 17.3% (inactive) | – |
| CCC1Sc2ccc(S(=O)(=O)CCC(=O)NCc3cccs3)cc2NC1=O (centres undefined) | 3.79% (inactive) | – |
| COc1ccc(CNC(=O)/C(C#N)=C/c2cccc(OC)c2OC)cc1 | -18.7% (inactive) | – |
| CC(C)C[C@@H](COc1ccccc1)N1CCN(CC(C)C)CCC1=O | -8.58% (inactive) | – |
| CCc1ccc(C(CNc2nc(C(F)(F)F)nc3ccccc23)N(C)C)cc1 (centres undefined) | -1.15% (inactive) | – |
| CC(CC(=O)N1CCN(c2ccccc2)CC1)S(=O)(=O)c1ccc2c(c1)NC(=O)CS2 (centres undefined) | 2.06% (inactive) | – |
| CCOC(=O)C(Cc1ccc(N)cc1)N1C(=O)c2ccccc2C1=O (centres undefined) | -0.825% (inactive) | – |
| O=C1CCN(Cc2ccccc2)CCN1[C@H](CSc1ccccc1)c1ccccc1 | -15.5% (inactive) | – |
| COc1cc(C(=O)NC2CCN(Cc3ccccc3)CC2)cc(Cl)c1OC(C)C | -8.46% (inactive) | – |
| COCCOC(=O)c1sc(=S)n(CCOC)c1N | – | 28.2 µM (active) |
| CCOC(=O)c1c(-c2ccc(-c3ccccc3)cc2)csc1NC(=O)CCC(=O)O | 20.7% (inactive) | – |
| COc1ccc(-c2nc3ccccc3c(=O)n2CCc2ccc(O)cc2)cc1 | 4.36% (inactive) | – |
| c1cnc(Nc2nc(-c3ccc4ccccc4c3)cs2)nc1 | – | 17.8 µM (active) |
| COc1ccc(CSc2nnnn2-c2ccc(O)cc2)cc1F | 26% (inactive) | – |
| COc1ccc(NC(=O)CN2C(=O)CSc3ccc(S(=O)(=O)N4CCC(C)CC4)cc32)cc1 | 32.8% (inactive) | – |
| Cc1cc2c(c(=O)n1Cc1ccccc1)C1O[C@](CCCCN3C(=O)c4ccccc4C3=O)(Cc3ccccc31)O2 | 12.4% [at 11.7 µM] (inactive) | – |
| CCOCCCNc1nc(-c2ccccc2)nc2ccccc12 | 19.4% (inactive) | – |
| CCc1ccc(N(C(=O)c2csnn2)C(C(=O)NC2CCCCC2)c2cccnc2)cc1 (centres undefined) | -8.39% (inactive) | – |

Source: PubChem BioAssay AID1768 (National Center for Advancing Translational Sciences (NCATS), 2009)
